{"source": "paper PMC7862700", "about": "“An all-to-all approach to the identification of sequence-specific readers for epigenetic DNA modifications on cytosine”", "assay_in_all_cases": "DAPPL (digital affinity profiling via proximity ligation, sequencing); 10 mM Tris-HCl pH 7.5, 50 mM NaCl, 1 mM DTT, 4% glycerol, room temperature, 30 min; GST-TFs on glutathione beads, 16-mer random dsDNA library, 0.1% formaldehyde crosslink after washing; high values mean tight binding", "details_in_all_cases": "protein: recombinant; tags: N-terminal GST; dsDNA, one strand shown", "key": {"FLI1": {"molecular_target": "T1, FLI1 (Homo sapiens, UniProt Q01543 1-452)", "T1 sequence": "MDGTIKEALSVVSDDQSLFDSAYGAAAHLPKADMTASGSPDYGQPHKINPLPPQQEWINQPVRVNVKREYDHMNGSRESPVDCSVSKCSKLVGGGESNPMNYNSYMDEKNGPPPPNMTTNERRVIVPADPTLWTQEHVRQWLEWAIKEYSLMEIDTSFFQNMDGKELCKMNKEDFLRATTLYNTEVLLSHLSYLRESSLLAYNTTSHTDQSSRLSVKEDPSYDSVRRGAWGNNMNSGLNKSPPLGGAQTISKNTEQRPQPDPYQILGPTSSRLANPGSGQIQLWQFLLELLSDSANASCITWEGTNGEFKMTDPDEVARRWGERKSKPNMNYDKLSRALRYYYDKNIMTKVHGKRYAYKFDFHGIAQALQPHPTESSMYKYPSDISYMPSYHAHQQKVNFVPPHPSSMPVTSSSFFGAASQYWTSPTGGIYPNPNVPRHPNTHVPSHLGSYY", "summary_of_the_method": "(§1)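 Human transcription factors were made in yeast as GST fusions, captured on glutathione beads and barcoded with DNA. With a tag-only sample included, the pool was incubated with 200 nmole of a random double-stranded 16-mer DNA library in Tris/NaCl/DTT/glycerol buffer at room temperature for 30 min, then crosslinked with 0.1% formaldehyde after washing, ligated by proximity, amplified and sequenced. For binding signal, each hexamer's read frequency for a factor is divided by its frequency for the tag-only sample.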"}, "ELK1": {"molecular_target": "T2, ELK1 (Homo sapiens, UniProt P19419 1-428)", "T2 sequence": "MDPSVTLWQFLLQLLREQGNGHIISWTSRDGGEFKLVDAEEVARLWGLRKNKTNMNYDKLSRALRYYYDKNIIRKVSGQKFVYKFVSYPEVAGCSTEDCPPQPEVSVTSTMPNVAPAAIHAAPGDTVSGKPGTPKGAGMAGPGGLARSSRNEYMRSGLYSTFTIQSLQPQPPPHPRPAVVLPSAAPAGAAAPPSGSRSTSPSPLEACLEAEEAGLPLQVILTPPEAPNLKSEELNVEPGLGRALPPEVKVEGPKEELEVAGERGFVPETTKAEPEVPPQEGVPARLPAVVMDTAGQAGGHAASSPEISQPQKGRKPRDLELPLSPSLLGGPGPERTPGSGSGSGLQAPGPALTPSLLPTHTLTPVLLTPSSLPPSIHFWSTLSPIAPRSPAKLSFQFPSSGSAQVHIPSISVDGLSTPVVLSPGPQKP", "summary_of_the_method": "as §1"}, "GABPA": {"molecular_target": "T3, GABPA (Homo sapiens, UniProt Q06546 1-454)", "T3 sequence": "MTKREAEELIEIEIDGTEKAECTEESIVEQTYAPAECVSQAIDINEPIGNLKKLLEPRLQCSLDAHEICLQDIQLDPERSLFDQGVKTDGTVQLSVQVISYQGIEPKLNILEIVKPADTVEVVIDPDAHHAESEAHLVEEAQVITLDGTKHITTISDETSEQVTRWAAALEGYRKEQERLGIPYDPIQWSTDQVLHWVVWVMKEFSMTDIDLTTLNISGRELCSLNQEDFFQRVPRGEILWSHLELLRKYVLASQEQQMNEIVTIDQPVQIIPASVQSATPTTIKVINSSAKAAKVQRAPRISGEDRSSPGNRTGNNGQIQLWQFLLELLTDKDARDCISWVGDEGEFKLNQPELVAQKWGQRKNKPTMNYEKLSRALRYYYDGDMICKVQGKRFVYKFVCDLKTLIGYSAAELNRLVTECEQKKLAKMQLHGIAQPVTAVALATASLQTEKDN", "summary_of_the_method": "as §1"}, "ERG": {"molecular_target": "T4, ERG (Homo sapiens, UniProt P11308 1-479)", "T4 sequence": "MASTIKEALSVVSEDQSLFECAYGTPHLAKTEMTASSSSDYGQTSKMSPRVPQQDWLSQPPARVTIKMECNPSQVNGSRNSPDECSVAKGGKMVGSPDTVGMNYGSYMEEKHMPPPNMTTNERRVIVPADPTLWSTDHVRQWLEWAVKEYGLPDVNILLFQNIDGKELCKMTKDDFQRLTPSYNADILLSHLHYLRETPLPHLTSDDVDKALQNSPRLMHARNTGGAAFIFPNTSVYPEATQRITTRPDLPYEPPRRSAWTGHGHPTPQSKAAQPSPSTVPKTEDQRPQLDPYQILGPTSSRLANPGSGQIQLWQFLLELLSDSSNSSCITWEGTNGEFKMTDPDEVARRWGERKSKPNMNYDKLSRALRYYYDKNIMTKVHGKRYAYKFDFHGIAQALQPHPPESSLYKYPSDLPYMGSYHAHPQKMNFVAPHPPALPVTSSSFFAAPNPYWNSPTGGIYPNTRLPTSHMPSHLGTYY", "summary_of_the_method": "as §1"}, "ELF1": {"molecular_target": "ELF1 (Homo sapiens, UniProt P32519 1-619)", "sequence (P32519 whole entry)": "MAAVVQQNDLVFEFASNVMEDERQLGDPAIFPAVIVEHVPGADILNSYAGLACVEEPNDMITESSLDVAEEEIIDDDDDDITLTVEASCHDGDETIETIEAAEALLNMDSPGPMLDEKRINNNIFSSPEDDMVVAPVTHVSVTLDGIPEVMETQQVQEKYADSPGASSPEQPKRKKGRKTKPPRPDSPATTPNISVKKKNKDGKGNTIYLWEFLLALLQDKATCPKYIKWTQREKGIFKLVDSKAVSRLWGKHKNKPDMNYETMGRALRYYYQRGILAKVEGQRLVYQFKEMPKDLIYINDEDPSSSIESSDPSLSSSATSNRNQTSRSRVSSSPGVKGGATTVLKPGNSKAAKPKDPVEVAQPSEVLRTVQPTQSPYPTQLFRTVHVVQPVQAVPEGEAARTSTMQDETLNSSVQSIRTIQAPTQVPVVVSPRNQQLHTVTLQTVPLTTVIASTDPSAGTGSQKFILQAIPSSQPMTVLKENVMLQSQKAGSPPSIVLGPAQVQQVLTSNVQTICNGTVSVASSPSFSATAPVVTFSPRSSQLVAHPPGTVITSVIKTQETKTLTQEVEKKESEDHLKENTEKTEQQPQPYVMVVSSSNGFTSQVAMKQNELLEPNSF", "summary_of_the_method": "as §1"}, "EHF": {"molecular_target": "T5, EHF (Homo sapiens, UniProt Q9NZC4 1-300)", "T5 sequence": "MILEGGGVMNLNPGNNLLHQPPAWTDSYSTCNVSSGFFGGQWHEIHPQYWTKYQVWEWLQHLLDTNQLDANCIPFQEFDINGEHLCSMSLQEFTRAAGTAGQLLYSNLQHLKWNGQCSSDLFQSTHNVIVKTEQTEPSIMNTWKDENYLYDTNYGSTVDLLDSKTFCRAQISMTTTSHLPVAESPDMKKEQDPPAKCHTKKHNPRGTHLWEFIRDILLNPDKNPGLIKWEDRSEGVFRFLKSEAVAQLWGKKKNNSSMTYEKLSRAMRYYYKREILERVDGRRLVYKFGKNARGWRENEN", "summary_of_the_method": "as §1"}, "SPI1": {"molecular_target": "SPI1 (Homo sapiens, UniProt P17947 1-270)", "summary_of_the_method": "as §1"}, "SPIB": {"molecular_target": "SPIB (Homo sapiens, UniProt Q01892 1-262)", "sequence (Q01892 whole entry)": "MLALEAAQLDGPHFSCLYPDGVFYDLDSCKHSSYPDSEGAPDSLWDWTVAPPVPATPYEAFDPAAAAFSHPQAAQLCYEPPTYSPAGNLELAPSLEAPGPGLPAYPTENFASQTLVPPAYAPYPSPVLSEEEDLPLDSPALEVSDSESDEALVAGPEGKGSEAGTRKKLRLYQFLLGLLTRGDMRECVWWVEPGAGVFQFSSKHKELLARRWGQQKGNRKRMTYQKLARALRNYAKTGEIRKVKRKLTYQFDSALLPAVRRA", "summary_of_the_method": "as §1"}, "ELK3": {"molecular_target": "T6, ELK3 (Homo sapiens, UniProt P41970 1-407)", "T6 sequence": "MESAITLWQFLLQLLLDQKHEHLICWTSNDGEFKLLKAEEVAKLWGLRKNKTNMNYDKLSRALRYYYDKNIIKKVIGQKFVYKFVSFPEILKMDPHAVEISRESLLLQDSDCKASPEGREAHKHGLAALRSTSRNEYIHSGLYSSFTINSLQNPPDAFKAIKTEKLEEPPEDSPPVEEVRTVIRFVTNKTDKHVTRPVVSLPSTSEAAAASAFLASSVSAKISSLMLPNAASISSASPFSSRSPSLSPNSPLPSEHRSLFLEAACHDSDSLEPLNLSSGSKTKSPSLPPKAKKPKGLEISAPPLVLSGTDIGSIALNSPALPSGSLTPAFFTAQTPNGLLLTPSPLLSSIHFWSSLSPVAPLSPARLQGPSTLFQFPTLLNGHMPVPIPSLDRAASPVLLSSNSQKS", "summary_of_the_method": "as §1"}}, "data": [{"sequence": "AACTAC", "values": [{"measurement": "binding signal", "setting": "FLI1", "result": "1.42 fold enrichment (6-mer frequency, TF over GST control)"}, {"measurement": "binding signal", "setting": "ELK1", "result": "1.42 fold enrichment (6-mer frequency, TF over GST control)"}, {"measurement": "binding signal", "setting": "GABPA", "result": "1.49 fold enrichment (6-mer frequency, TF over GST control)"}, {"measurement": "binding signal", "setting": "ERG", "result": "1.5 fold enrichment (6-mer frequency, TF over GST control)"}, {"measurement": "binding signal", "setting": "ELF1", "result": "1.45 fold enrichment (6-mer frequency, TF over GST control)"}, {"measurement": "binding signal", "setting": "EHF", "result": "1.43 fold enrichment (6-mer frequency, TF over GST control)"}, {"measurement": "binding signal", "setting": "SPI1", "result": "1.47 fold enrichment (6-mer frequency, TF over GST control)"}, {"measurement": "binding signal", "setting": "SPIB", "result": "1.47 fold enrichment (6-mer frequency, TF over GST control)"}, {"measurement": "binding signal", "setting": "ELK3", "result": "1.48 fold enrichment (6-mer frequency, TF over GST control)"}]}]}
